Results reported in PMC7862700, “An all-to-all approach to the identification of sequence-specific readers for epigenetic DNA modifications on cytosine”.

What was measured:
Assay in all cases: DAPPL (digital affinity profiling via proximity ligation, sequencing); 10 mM Tris-HCl pH 7.5, 50 mM NaCl, 1 mM DTT, 4% glycerol, room temperature, 30 min; GST-TFs on glutathione beads, 16-mer random dsDNA library, 0.1% formaldehyde crosslink after washing; high values mean tight binding
FEV = target: T1, FEV (Homo sapiens, UniProt Q99581 1-238); conditions: protein: recombinant; tags: N-terminal GST; dsDNA, one strand shown
T1 sequence: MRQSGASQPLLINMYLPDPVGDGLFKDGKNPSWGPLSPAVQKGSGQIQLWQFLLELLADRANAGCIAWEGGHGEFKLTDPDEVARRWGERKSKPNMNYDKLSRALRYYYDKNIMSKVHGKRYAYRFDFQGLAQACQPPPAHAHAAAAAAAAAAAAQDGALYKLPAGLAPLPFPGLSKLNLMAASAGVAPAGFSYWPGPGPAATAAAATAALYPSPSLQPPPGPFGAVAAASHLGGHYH
Procedure, shortened: (§1)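 The binding signal reported is, for every hexamer, its read frequency for a factor over its read frequency for the tag-only sample. Reads came from pools of yeast-expressed, GST-fused human transcription factors on glutathione beads, barcoded with DNA and mixed with that sample, which were incubated with 200 nmole of a random double-stranded 16-mer DNA library in Tris/NaCl/DTT/glycerol buffer at room temperature for 30 min. After washing, the pools were crosslinked with 0.1% formaldehyde, proximity-ligated with BsaI/T4 ligase for 1 h at 37 °C, PCR-amplified and sequenced on an Illumina NextSeq500.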

ETV5 = ETV5 (Homo sapiens, UniProt P41161 1-510); conditions: protein: recombinant; tags: N-terminal GST; dsDNA, one strand shown
Procedure, shortened: as §1

HSF1 = HSF1 (Homo sapiens, UniProt Q00613 1-529); conditions: protein: recombinant; tags: N-terminal GST; chain copies: 3; dsDNA, one strand shown
Procedure, shortened: as §1

SPIC = target: T2, SPIC (Homo sapiens, UniProt Q8N5J4 1-248); conditions: protein: recombinant; tags: N-terminal GST; dsDNA, one strand shown
T2 sequence: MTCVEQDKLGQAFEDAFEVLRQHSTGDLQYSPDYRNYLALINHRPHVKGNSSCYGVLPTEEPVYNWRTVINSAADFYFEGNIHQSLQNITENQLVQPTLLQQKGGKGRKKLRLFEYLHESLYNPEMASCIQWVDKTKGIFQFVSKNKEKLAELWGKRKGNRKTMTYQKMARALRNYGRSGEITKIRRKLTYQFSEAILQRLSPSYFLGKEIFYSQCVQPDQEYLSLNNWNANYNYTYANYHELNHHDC
Procedure, shortened: as §1

ELF4 = ELF4 (Homo sapiens, UniProt Q99607 1-663); conditions: protein: recombinant; tags: N-terminal GST; dsDNA, one strand shown
Procedure, shortened: as §1

ELK4 = target: T3, ELK4 (Homo sapiens, UniProt P28324-2 1-405); conditions: protein: recombinant; tags: N-terminal GST; dsDNA, one strand shown
T3 sequence: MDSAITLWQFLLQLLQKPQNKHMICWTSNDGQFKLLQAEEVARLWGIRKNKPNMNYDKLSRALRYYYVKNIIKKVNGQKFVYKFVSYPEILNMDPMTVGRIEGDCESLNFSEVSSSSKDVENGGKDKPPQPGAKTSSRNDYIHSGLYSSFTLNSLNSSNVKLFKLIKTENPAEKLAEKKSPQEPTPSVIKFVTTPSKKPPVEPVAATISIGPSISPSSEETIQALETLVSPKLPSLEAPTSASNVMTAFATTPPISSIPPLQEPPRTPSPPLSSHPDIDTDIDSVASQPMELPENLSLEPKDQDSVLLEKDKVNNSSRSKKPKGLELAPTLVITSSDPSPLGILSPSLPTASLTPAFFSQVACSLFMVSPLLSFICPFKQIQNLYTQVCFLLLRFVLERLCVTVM
Procedure, shortened: as §1

ETV2 = target: T4, ETV2 (Homo sapiens, UniProt O00321 1-342); conditions: protein: recombinant; tags: N-terminal GST; dsDNA, one strand shown
T4 sequence: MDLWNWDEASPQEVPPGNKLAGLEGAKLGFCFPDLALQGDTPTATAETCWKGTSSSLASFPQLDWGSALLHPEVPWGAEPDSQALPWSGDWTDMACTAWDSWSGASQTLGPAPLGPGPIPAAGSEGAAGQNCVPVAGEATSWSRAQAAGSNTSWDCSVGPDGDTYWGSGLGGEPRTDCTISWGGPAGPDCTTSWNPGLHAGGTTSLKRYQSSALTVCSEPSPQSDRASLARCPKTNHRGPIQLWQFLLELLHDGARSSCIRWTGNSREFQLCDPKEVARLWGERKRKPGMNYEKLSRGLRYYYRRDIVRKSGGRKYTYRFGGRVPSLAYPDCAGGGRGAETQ
Procedure, shortened: as §1

ETV1 = ETV1 (Homo sapiens, UniProt P50549 1-477); conditions: protein: recombinant; tags: N-terminal GST; dsDNA, one strand shown
Procedure, shortened: as §1

ERF = target: T5, ERF (Homo sapiens, UniProt P50548 1-548); conditions: protein: recombinant; tags: N-terminal GST; dsDNA, one strand shown
T5 sequence: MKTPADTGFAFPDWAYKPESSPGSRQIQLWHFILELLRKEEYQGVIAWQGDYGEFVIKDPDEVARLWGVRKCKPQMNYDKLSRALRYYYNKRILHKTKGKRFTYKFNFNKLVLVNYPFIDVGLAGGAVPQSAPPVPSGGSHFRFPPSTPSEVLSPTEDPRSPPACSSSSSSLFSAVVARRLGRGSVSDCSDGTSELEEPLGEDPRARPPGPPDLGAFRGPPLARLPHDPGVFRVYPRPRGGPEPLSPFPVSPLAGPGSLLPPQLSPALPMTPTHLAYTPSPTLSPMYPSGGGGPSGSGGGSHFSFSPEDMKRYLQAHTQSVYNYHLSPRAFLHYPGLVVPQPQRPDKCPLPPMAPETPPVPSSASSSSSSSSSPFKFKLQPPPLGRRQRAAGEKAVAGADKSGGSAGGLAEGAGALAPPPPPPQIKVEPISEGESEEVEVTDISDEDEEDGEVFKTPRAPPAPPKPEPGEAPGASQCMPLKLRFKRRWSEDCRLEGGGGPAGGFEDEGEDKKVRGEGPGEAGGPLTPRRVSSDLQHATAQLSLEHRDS
Procedure, shortened: as §1

ETV3L = target: T6, ETV3L (Homo sapiens, UniProt Q6ZN32 1-361); conditions: protein: recombinant; tags: N-terminal GST; dsDNA, one strand shown
T6 sequence: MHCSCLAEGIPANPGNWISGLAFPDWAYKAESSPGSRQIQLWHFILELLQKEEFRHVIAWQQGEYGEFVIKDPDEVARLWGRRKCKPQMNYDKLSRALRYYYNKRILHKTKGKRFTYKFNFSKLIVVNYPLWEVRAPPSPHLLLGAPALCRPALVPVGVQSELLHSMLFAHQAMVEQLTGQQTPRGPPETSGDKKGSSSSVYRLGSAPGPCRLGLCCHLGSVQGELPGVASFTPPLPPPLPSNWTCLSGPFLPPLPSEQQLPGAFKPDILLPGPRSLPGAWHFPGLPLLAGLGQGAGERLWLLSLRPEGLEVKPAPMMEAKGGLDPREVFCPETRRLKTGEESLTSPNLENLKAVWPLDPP
Procedure, shortened: as §1

ETS2 = target: T7, ETS2 (Homo sapiens, UniProt P15036 1-469); conditions: protein: recombinant; tags: N-terminal GST; dsDNA, one strand shown
T7 sequence: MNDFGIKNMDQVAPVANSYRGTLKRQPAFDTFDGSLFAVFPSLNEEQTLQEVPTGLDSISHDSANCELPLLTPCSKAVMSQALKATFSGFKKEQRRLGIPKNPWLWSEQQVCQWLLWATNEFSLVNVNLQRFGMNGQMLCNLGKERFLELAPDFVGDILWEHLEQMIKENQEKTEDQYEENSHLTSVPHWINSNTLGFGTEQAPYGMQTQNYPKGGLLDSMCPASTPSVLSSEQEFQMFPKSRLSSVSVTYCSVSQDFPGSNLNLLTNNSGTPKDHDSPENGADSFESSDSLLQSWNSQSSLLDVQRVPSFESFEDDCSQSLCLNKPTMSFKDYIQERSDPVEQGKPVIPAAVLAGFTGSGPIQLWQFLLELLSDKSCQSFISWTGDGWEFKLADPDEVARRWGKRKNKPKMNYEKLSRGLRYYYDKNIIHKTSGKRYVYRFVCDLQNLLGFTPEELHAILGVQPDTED
Procedure, shortened: as §1

SPDEF = target: T8, SPDEF (Homo sapiens, UniProt O95238 1-335); conditions: protein: recombinant; tags: N-terminal GST; dsDNA, one strand shown
T8 sequence: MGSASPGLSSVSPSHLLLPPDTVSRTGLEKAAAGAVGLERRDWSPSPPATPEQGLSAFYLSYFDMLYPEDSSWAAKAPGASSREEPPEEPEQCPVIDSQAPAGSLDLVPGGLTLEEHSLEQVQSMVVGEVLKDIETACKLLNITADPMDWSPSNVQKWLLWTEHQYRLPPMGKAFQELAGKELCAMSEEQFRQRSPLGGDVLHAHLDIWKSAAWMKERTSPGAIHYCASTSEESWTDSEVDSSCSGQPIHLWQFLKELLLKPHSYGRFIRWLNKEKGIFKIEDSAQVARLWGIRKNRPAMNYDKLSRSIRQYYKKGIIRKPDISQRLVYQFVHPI
Procedure, shortened: as §1

ETV7 = target: T9, ETV7 (Homo sapiens, UniProt Q9Y603 1-341); conditions: protein: recombinant; tags: N-terminal GST; dsDNA, one strand shown
T9 sequence: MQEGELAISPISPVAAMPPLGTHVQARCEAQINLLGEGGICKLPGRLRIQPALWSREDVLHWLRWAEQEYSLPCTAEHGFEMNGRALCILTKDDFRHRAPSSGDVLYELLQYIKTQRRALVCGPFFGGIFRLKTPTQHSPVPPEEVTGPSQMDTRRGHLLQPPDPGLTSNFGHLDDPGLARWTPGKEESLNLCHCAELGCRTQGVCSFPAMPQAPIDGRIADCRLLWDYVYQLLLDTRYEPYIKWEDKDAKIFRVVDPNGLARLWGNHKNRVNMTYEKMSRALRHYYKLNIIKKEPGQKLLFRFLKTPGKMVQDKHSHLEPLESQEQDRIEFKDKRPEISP
Procedure, shortened: as §1

ELF5 = target: T10, ELF5 (Homo sapiens, UniProt Q9UKW6-2 1-255); conditions: protein: recombinant; tags: N-terminal GST; dsDNA, one strand shown
T10 sequence: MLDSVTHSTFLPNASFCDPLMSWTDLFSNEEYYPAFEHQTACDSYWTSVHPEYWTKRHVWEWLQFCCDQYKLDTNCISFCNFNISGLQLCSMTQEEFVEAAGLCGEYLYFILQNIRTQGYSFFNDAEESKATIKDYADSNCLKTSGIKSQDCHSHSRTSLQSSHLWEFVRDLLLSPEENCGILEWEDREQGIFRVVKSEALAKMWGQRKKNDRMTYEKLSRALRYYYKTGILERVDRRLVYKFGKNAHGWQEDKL
Procedure, shortened: as §1

ETV3 = target: T11, ETV3 (Homo sapiens, UniProt P41162-2 1-143); conditions: protein: recombinant; tags: N-terminal GST; dsDNA, one strand shown
T11 sequence: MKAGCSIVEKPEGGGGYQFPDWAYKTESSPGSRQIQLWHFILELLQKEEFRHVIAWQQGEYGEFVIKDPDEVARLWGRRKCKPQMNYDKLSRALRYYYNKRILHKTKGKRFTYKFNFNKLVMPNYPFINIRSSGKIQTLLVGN
Procedure, shortened: as §1

ETV6 = ETV6 (Homo sapiens, UniProt P41212 1-452); conditions: protein: recombinant; tags: N-terminal GST; dsDNA, one strand shown
Procedure, shortened: as §1

CRX = CRX (Homo sapiens, UniProt O43186 1-299); conditions: protein: recombinant; tags: N-terminal GST; dsDNA, one strand shown
Procedure, shortened: as §1

ETV1, sequence (P50549 whole entry): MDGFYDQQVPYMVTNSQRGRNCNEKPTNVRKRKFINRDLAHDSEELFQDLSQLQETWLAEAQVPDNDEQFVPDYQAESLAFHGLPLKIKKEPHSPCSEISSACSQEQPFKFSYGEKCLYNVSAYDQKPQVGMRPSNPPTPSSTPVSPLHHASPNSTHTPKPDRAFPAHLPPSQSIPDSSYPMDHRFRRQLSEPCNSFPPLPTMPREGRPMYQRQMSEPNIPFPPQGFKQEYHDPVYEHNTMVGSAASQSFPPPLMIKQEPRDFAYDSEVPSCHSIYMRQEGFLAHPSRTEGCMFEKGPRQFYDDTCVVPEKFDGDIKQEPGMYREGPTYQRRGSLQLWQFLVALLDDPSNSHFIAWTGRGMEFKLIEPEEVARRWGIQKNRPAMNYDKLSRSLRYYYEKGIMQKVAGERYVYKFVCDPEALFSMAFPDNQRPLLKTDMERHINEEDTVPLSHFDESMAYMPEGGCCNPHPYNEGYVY
ELF4, sequence (Q99607 whole entry): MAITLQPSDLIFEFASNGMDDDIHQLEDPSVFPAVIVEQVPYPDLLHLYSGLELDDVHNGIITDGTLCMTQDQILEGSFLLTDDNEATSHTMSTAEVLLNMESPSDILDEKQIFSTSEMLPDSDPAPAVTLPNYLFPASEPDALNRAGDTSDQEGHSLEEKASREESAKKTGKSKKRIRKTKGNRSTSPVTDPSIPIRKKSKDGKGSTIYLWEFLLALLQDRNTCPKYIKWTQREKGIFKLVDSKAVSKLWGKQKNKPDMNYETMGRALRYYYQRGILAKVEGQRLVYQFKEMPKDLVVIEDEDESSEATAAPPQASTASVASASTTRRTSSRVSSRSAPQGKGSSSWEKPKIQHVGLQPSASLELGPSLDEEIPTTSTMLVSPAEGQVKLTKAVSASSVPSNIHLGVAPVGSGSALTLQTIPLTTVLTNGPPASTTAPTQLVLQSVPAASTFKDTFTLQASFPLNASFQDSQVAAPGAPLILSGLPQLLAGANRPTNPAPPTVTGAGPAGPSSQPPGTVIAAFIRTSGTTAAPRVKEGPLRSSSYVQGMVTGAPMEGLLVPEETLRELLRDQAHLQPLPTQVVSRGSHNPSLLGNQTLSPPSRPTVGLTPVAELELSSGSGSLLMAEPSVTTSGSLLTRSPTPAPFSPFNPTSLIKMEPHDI
HSF1, sequence (Q00613 whole entry): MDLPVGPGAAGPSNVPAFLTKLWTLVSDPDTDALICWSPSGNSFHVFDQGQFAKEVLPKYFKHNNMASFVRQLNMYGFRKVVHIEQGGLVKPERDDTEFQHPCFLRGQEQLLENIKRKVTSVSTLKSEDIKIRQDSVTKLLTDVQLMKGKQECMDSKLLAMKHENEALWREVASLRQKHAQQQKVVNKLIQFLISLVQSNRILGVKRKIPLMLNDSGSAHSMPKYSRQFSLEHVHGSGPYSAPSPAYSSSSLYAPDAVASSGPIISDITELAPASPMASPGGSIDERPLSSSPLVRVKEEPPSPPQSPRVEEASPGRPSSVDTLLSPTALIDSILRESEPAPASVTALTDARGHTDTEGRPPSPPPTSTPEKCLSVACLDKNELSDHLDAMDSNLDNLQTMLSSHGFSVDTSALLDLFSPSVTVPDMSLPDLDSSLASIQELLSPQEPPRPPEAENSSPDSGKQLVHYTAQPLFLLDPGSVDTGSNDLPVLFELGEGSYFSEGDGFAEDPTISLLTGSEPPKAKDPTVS
ETV5, sequence (P41161 whole entry): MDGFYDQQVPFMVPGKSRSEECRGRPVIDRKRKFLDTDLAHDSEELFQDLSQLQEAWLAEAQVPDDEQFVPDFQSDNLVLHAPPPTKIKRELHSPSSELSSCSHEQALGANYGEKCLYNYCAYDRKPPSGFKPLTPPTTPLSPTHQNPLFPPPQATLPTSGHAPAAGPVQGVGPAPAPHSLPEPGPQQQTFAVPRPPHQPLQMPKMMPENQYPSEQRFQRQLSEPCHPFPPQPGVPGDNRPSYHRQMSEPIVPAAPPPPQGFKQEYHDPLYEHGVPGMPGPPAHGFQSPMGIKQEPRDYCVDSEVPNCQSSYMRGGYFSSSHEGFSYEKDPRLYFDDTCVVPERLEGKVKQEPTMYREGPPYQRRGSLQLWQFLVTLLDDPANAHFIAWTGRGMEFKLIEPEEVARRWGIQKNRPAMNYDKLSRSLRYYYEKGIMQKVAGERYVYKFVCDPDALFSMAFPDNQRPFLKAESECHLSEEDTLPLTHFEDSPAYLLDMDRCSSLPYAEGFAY
ETV6, sequence (P41212 whole entry): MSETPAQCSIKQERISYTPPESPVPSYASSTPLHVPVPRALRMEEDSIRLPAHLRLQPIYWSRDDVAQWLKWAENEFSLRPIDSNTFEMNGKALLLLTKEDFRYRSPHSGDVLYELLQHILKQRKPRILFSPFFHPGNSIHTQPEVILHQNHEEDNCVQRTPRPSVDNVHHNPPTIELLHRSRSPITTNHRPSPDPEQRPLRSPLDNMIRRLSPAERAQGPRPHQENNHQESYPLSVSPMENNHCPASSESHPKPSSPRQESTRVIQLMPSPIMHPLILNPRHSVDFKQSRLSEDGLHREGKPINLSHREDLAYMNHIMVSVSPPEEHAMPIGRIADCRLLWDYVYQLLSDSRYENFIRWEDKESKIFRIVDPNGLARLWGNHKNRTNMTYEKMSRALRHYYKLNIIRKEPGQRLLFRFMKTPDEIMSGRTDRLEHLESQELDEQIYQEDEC
CRX, sequence (O43186 whole entry): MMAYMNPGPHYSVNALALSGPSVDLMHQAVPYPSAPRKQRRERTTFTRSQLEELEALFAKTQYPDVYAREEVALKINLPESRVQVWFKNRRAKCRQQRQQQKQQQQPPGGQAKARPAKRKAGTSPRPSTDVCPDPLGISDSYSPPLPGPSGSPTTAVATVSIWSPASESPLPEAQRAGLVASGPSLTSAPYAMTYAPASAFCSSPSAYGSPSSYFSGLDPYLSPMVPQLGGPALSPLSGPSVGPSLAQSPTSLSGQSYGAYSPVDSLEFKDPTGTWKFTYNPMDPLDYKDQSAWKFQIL

CGATAG
binding signal (FEV): 1.15 fold enrichment (6-mer frequency, TF over GST control)
binding signal (ETV5): 1.18 fold enrichment (6-mer frequency, TF over GST control)
binding signal (HSF1): 1.14 fold enrichment (6-mer frequency, TF over GST control)
binding signal (SPIC): 1.18 fold enrichment (6-mer frequency, TF over GST control)
binding signal (ELF4): 1.12 fold enrichment (6-mer frequency, TF over GST control)
binding signal (ELK4): 1.16 fold enrichment (6-mer frequency, TF over GST control)
binding signal (ETV2): 1.16 fold enrichment (6-mer frequency, TF over GST control)
binding signal (ETV1): 1.16 fold enrichment (6-mer frequency, TF over GST control)
binding signal (ERF): 1.17 fold enrichment (6-mer frequency, TF over GST control)
binding signal (ETV3L): 1.07 fold enrichment (6-mer frequency, TF over GST control)
binding signal (ETS2): 1.07 fold enrichment (6-mer frequency, TF over GST control)
binding signal (SPDEF): 1.03 fold enrichment (6-mer frequency, TF over GST control)
binding signal (ETV7): 1.15 fold enrichment (6-mer frequency, TF over GST control)
binding signal (ELF5): 1.02 fold enrichment (6-mer frequency, TF over GST control)
binding signal (ETV3): 1.17 fold enrichment (6-mer frequency, TF over GST control)
binding signal (ETV6): 1.11 fold enrichment (6-mer frequency, TF over GST control)

GGCTAG
binding signal (FEV): 1.08 fold enrichment (6-mer frequency, TF over GST control)
binding signal (ETV5): 1.06 fold enrichment (6-mer frequency, TF over GST control)
binding signal (HSF1): 1.18 fold enrichment (6-mer frequency, TF over GST control)
binding signal (SPIC): 1.2 fold enrichment (6-mer frequency, TF over GST control)
binding signal (ELF4): 1.1 fold enrichment (6-mer frequency, TF over GST control)
binding signal (ELK4): 1.22 fold enrichment (6-mer frequency, TF over GST control)
binding signal (ETV2): 1.15 fold enrichment (6-mer frequency, TF over GST control)
binding signal (CRX): 1.05 fold enrichment (6-mer frequency, TF over GST control)
binding signal (ETV1): 1.03 fold enrichment (6-mer frequency, TF over GST control)
binding signal (ERF): 1.17 fold enrichment (6-mer frequency, TF over GST control)
binding signal (ETV3L): 1.06 fold enrichment (6-mer frequency, TF over GST control)
binding signal (ETS2): 1.14 fold enrichment (6-mer frequency, TF over GST control)
binding signal (SPDEF): 1.14 fold enrichment (6-mer frequency, TF over GST control)
binding signal (ETV7): 1.2 fold enrichment (6-mer frequency, TF over GST control)
binding signal (ETV3): 1.13 fold enrichment (6-mer frequency, TF over GST control)
binding signal (ETV6): 1.18 fold enrichment (6-mer frequency, TF over GST control)
